Results reported in article PMC5540273 (PLoS ONE, 2017).

system: T1, YSK1; conditions: concentration: 1 μM,replicates: in singlicate; n = 1
T1 construct: gene STK25
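Also: KINOMEscan kinase panel screen.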

SMILES | %Inh
Cl.Cl.NC[C@H](CC1CCCCC1)NC(=O)c1cc(Br)c(-c2ccnc3[nH]ccc23)s1 [GSK1581427] | 0%
Cl.Cl.NC[C@H](Cc1ccc(C(F)(F)F)cc1)NC(=O)c1cc(Br)c(-c2ccnc3[nH]ccc23)s1 [GSK1487252] | 30%
Cc1occc1-c1nc(N)c(OC[C@@H](N)Cc2c[nH]c3ccccc23)cc1-c1cc2c(C)n[nH]c2cn1 [GSK1660450] | 57%
C[C@@H]1CCN(C(=O)CC#N)C[C@@H]1N(C)c1ncnc2[nH]ccc12 | 0%
CN(C)CC(O)COc1ccc(Nc2nccc(-c3cnn4nc(N5CCOCC5)ccc34)n2)cc1 (stereo not drawn) [GW767488] | 17%
CC(C)N1C(=O)Cc2cc(Nc3ncc(C(F)(F)F)c(NCc4cccc(S(C)(=O)=O)c4)n3)ccc21 | 0%
CNC(=O)c1ccccc1Sc1ccc2c(/C=C/c3ccccn3)n[nH]c2c1 | 0%
NC(=O)c1cc(-c2ccccc2)cc2c(C3CCNCC3)c[nH]c12 [GSK301362] | 1%
C[C@H]1Oc2cc(cnc2N)-c2c(nn(C)c2C#N)CN(C)C(=O)c2ccc(F)cc21 | 0%
Cc1ccc2c(-c3ccncc3)c(-c3ccc(F)cc3)nn2c1.Cl [GW461484] | 7%
CCN(CC)CCCCNc1ncc2cc(-c3c(Cl)cccc3Cl)c(NC(=O)NC(C)(C)C)nc2n1 | 58%
O=C(NCCCN1CCOC1=O)c1cnc(NCc2cc(Cl)ccc2Cl)nc1NC1CCCC1 | 0%
Nc1nc(Nc2ccccc2)cc(-c2ccc3c(N)n[nH]c3c2)n1 [GSK2225749] | 0%
Cc1ccc(-n2nc(C(C)(C)C)cc2NC(=O)Nc2ccc(OCCN3CCOCC3)c3ccccc23)cc1 [GW839464] | 0%
O=C(NCCNc1ccnc(NCc2ccc(F)cc2)n1)c1cc2ccccc2s1 [GSK1379944] | 0%

system: T2, YSK4; conditions: concentration: 1 μM,replicates: in singlicate; n = 1
T2 construct: gene MAP3K19

SMILES | %Inh
Cc1n[nH]c2ccc(-c3cc(OC[C@@H](N)Cc4ccccc4)cnc3-c3ccoc3)cc12.O=C(O)C(F)(F)F.O=C(O)C(F)(F)F [GSK507358] | 99.8%
Cl.Oc1cc(-c2nc(-c3ccccc3)[nH]c2-c2ccncc2)ccc1Cl [SB-386023] | 0%
CCn1c(-c2nonc2N)nc2c(C#CC(C)(C)O)nc(OCCN)cc21.Cl.Cl [GSK902056] | 99.7%
CCN(CC)CCOc1ccc(Nc2ncc3cc(-c4c(Cl)cccc4Cl)c(=O)n(C)c3n2)cc1 [SB-601273] | 99.2%
CC(C)Nc1cc(-c2ccc3c(N)n[nH]c3c2)nc(N)n1 [GSK2221681] | 41%
C=CC(=O)Nc1cc2c(Nc3ccc(F)c(Cl)c3)ncnc2cc1OCCCN1CCOCC1 [GW781483] | 49%
C[C@@H](Oc1cc(-c2cnn(C3CCNCC3)c2)cnc1N)c1c(Cl)ccc(F)c1Cl | 72%
CN(C)CCOc1ccc(-c2cc(-c3c[nH]nc3-c3ccccn3)ccn2)cc1 [GW835314] | 28%
Cc1cc(C(=O)Nc2ccc(Oc3ccc4nc(NC(=O)C5CC5)cn4n3)cc2)nn1-c1ccccc1 | 1%
Cl.Cl.Nc1nc(-c2ccc3c(N)n[nH]c3c2)cc(N2CCCC(NC(=O)c3ccccc3)C2)n1 (stereo not drawn) [GSK2286775] | 36%
COc1ccc(C[C@@H](CN)NC(=O)c2cc(Br)c(-c3ccnc4[nH]ccc34)s2)cc1.Cl.Cl [GSK1389063] | 99.6%
Cc1cc2cn[nH]c2cc1-c1cccc2c(N)c(C(N)=O)nnc12 | 71%
Cl.Cl.NC[C@H](CC1CCCCC1)NC(=O)c1cc(Br)c(-c2ccnc3[nH]ccc23)s1 [GSK1581427] | 99.6%
Cl.Cl.NC[C@H](Cc1ccc(C(F)(F)F)cc1)NC(=O)c1cc(Br)c(-c2ccnc3[nH]ccc23)s1 [GSK1487252] | 88%
Cc1occc1-c1nc(N)c(OC[C@@H](N)Cc2c[nH]c3ccccc23)cc1-c1cc2c(C)n[nH]c2cn1 [GSK1660450] | 99.7%
C[C@@H]1CCN(C(=O)CC#N)C[C@@H]1N(C)c1ncnc2[nH]ccc12 | 8%
CN(C)CC(O)COc1ccc(Nc2nccc(-c3cnn4nc(N5CCOCC5)ccc34)n2)cc1 (stereo not drawn) [GW767488] | 90%
CC(C)N1C(=O)Cc2cc(Nc3ncc(C(F)(F)F)c(NCc4cccc(S(C)(=O)=O)c4)n3)ccc21 | 99.8%
